# Where “and” joins values, the source holds several entries; their conditions need not be identical. Equal values may be shown once. Out of some 350,000 compounds screened, about 1,200 (0.34%) were called active. Not shown: some 3% with an inconclusive outcome. The call rests on the fitted dose curve; in most records, active means well fitted inhibition curve with a large enough effect; inconclusive means small, poorly fitted or top-dose-only effect; inactive means no such curve, though single readings can be large or run the other way. What follows is part of a selection rich in actives, with near analogues and random picks from the rest. A call without a number means that no potency is given here. More than one record can exist for a structure, and the calls need not agree. Positions of bridges follow the written chain, without caps; N, C: chain ends. Non-standard residues stand in square brackets, D forms with d. Residues, ends and D or L forms follow the SMILES beside them. *: point of attachment. X1 = CC[C@H](C)CCCCC(=O)*; Dab = NCC[C@H](N)C(=O)O
# Molecular target: DNA repair nuclease/redox regulator APEX1 (Homo sapiens) (UniProt P27695)
# Sequence (P27695 whole entry, looked up): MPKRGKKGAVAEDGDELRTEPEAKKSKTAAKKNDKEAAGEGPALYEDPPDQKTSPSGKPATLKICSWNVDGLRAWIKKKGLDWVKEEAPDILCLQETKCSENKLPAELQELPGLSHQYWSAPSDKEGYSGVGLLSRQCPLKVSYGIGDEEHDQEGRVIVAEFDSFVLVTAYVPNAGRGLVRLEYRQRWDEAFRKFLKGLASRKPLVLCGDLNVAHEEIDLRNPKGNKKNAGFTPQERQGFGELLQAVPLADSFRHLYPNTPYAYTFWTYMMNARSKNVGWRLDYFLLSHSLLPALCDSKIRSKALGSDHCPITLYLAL
# Test: qHTS Assay for Inhibitors of the Human Apurinic/apyrimidinic Endonuclease 1 (APE1); further: nearly all actives have a fitted effect of over 55% in size
# Settings: recombinant APE1, TAMRA/BHQ-2 abasic DNA cleavage fluorescence; activity change, negative = inhibition: at 65.8 µM (top of the series)
# How it was run: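 Kinetic fluorescence read (525 ex/598 em nm, three reads 60 s apart) of AP-site incision; signal = third minus first read. Enzyme 0.75 nM, dual-labelled THF duplex 50 nM, compound preincubation 15 min RT.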
# Potency means the concentration at half of the fitted maximal effect.
Compound,Potency,"activity change, negative = inhibition"
CO/N=C(\C(=O)N[C@@H]1C(=O)N2C(C(=O)O)=C(COC(C)=O)CS[C@H]12)c1csc(N)n1 (stereo in doubt),inactive and 10 µM (active) and 10.6 µM (active),
CC(C)(C)n1ncc2c(=O)n(Cc3ccc(C(=O)c4ccccc4)cc3)cnc21,inactive,
C=C1CCN(C(CC(C)C)C(=O)N2CCOCC2)S(=O)(=O)c2ccccc21 (stereo unspecified),inactive,
CCC(C)[C@@H](N)C(=O)O (stereo partly specified),inactive,
O=C(CCc1n[nH]c(=O)[nH]c1=O)N/N=C/c1ccc(Br)o1,inactive,
NC(=O)c1sc(-c2ccsc2)cc1N,inactive,
CC1(OC(=O)c2ccc(Cl)nc2)C(=O)Cc2cc(-c3ccsc3)ncc2C1=O (stereo unspecified),,-0.549% [at 12.4 µM] (inactive)
O=C(CCNC(=O)c1ccccc1)NN=Cc1ccc(Br)o1,15 µM (active),
O=C(c1csnn1)N1CCC[C@@]2(CCN(c3cccc(-c4ccccc4)c3)C2)C1,inactive,
CN(C(=O)COC(=O)Cc1ccccc1[N+](=O)[O-])C1CCS(=O)(=O)C1 (stereo unspecified),inactive,
CCCCCCCC/C=C\CCCCCCCC(=O)NCC(=O)O,inactive,
Clc1ccc(CSc2nnc3c(n2)[nH]c2ccccc23)cc1,inactive,
CC(C)C[C@@H](CC(=O)N[C@@H](CCC(=O)O)CC(=O)O)NC(=O)[C@@H]1CCCC[C@H]1NC(=O)C[C@@H](NC(=O)C[C@H](Cc1c[nH]c2ccccc12)NC(=O)[C@@H]1CCCC[C@H]1N)C(C)C,inactive,
CCCCS(=O)(=O)N1C2=NC(C(=O)OC)=C(C(=O)OC)[C@@H]3N(Cc4ccccc4)c4ccccc4[C@]23C[C@H]1C(=O)OC,,-4.13% [at 12.4 µM] (inactive)
Cc1ccc(-c2nn(-c3ccccc3)cc2/C=C2\SC(=S)N(CCCCCC(=O)O)C2=O)o1,inactive,
Cn1cccc1C(=O)N1CCC2(CC1)CN(c1cccc(-c3ccccc3)c1)C2,inactive,
O=C(CSc1nnc(-c2ccco2)n1-c1ccccc1)NCCc1ccccc1,inactive,
CC[C@H](C)CCCCC(=O)N[C@@H](CCN)C(=O)N[C@H](C(=O)N[C@@H](CCN)C(=O)N[C@H]1CCNC(=O)[C@@H]([C@H](C)O)NC(=O)[C@H](CCN)NC(=O)[C@H](CCN)NC(=O)[C@H](CC(C)C)NC(=O)[C@@H](CC(C)C)NC(=O)[C@H](CCN)NC1=O)[C@@H](C)O (X1-[Dab]T[Dab][Dab][Dab][dL]L[Dab][Dab][dT]; lactam 4-C),inactive,
Cc1nnc(SCC2=C(C(=O)O)N3C(=O)C(NC(=O)Cn4nc(C)c(Cl)c4C)C3SC2)s1 (stereo unspecified),inactive,
O=C(NCc1ccccn1)c1ccc2nc(-c3ccco3)c(-c3ccco3)nc2c1,10 µM (active),
C[C@H]1Cc2c(COc3ccccc3)nc3c(c2CO1)CN(C(=O)Nc1cccc(C#N)c1)CC3,,-2.12% [at 12.4 µM] (inactive)

# From PubChem BioAssay AID2517 (National Center for Advancing Translational Sciences (NCATS), 2010)
